CYP2C19 act = cytochrome P450 2C19 (human) activation | P33261 | recombinant CYP2C19, luciferin-H EGE luminescence; stronger effect = higher value; 0 = fully inhibited enzyme, 1 = untreated enzyme | activation factor at 5 µM | 96,000 tested, under 10 active | AID 1025;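 active = activation factor of at least 2 at 5 µM in the primary screen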;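 note: 0 = wells with 2.5 mM tranylcypromine and 1 = vehicle-only wells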
PostGolgi ctrl = inhibits growth of the yeast control strain; efflux-deficient yeast background strain, growth absorbance A615, 16 h; inhibition, % at 10 µM; 98,000 tested, 5% active; AID 738
CYP2C9 inh = human CYP2C9 inhibition; CYP2C9 Supersomes, luciferin-H conversion, luminescence; P11712; 96,000 tested, 20% active; inhibition, % at 5 µM;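 active = blocking of liver enzyme CYP2C9 beyond about 50% at 5 µM, limit read from the data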
Target sequence (P11712 whole entry, looked up): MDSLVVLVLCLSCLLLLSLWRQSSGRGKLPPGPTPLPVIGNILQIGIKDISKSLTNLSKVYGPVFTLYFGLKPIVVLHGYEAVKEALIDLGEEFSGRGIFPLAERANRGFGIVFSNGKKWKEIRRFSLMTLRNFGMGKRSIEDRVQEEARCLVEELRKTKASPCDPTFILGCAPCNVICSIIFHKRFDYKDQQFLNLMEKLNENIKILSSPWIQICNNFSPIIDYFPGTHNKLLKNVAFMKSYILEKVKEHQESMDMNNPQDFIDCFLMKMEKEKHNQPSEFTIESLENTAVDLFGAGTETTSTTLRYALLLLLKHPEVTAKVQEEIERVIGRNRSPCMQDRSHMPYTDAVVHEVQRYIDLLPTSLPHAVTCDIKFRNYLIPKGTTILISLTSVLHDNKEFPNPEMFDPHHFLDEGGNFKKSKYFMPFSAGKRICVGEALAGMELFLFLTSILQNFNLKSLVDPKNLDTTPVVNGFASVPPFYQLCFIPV
CYP2C19 inh = human CYP2C19 inhibition; CYP2C19 Supersomes, luciferin-H EGE luminescence, 30 min; AID 778; P33261; 96,000 tested, 21% active; inhibition, % at 5 µM;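 active = CYP2C19 inhibition above a set limit at 5 µM in the primary screen, cut at about 50% in these data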;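 note: plate controls were negative control wells for no effect and 2.5 mM tranylcypromine positive control for full effect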
CYP2C9 act = increases human cytochrome P450 2C9 activity; recombinant CYP2C9, luciferin-H conversion, luminescence; stronger effect = higher value; factor 1 = untreated enzyme, 0 = blocked; P11712; 96,000 tested, 1.4% active; activation factor at 5 µM; AID 1024;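 active = activation factor of 2 or more for CYP2C9 at a 5 µM dose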;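 note: 0 = sulfaphenazole-blocked wells and 1 = vehicle-only wells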
PostGolgi yeast = growth inhibition of a yeast mutant, post-Golgi transport screen; inhibition, % at 10 µM; 98,000 tested, 0.9% active; post-Golgi transport phenotypic cell assay; AID 739;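 note: yeast cells grown in 1536-well plates; yeast grown about 18 h at 30C before absorbance read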
* = called active by the depositor; · = no result shown. This is a sample that favours compounds with a hit; in the whole collection about 32% have one here. Cut-off read from the data, not from the text of the source, unless noted: active = inhibition above about 30%; inactive = the rest.

SMILES	CYP2C19 act	PostGolgi ctrl	CYP2C9 inh	CYP2C19 inh	CYP2C9 act	PostGolgi yeast
COc1ccc(S(=O)(=O)Cc2ccc(C(=O)NC3CCCC3)o2)cc1	1	0.9	31.1	-1.5	0.7	2.0
COC(=O)c1ccc(NC(=O)CSC2=Nc3ccccc3C3CC=NN23)cc1 (stereo unspecified)	0.3	14.5	69.3*	67.7*	0.3	-9.8
CC(=O)c1cc2c(cc1NC(=O)CCNC(=O)c1ccccc1Cl)OCO2	0.4	7.2	73.9*	60.2*	0.3	-5.8
CCOc1cc(CNc2ncc(-c3ccc(OC)cc3)n2C)ccc1O	0.4	-2.1	47.2	59.4*	0.5	4.8
OC(c1ccccc1)(c1ccc(F)cc1)C(c1ccccc1)N1CCOCC1 (stereo unspecified)	0.3	30.7*	4.2	68.7*	1	7.4
FC(F)(F)c1cc(-c2ccc(Cl)cc2)nc(NCc2cccnc2)n1	0.5	8.2	45.6	48.7	0.5	6.2
O=C(c1cc(-c2ccc(O)cc2)on1)N1CCc2ccccc2C1	0.2	28.4	4.9	82.0*	1	5.1
CC1=C(C(=O)Nc2ccccc2)C(c2ccncc2)C(C#N)=C(SCC(=O)Nc2ccccc2)N1 (stereo unspecified)	0.2	-8.9	80.2*	83.6*	0.2	4.0
O=C1CS/C(=N\C(=O)N2c3ccccc3Sc3ccccc32)N1	1.1	0.8	67.6*	-7.5	0.3	-8.7
COc1cnc(SCc2c(Cl)cccc2Cl)nc1Cl	0.5	34.1*	1.7	45.4	1	16.6
CC(C)c1ccc(CNC(=O)CSCC(=O)Nc2ccc3ccccc3c2)cc1	1.1	7.1	3.6	-8.9	1	-2.9
COC(=O)c1cc2oc3ccccc3c2n1CC(=O)N1CCCc2ccccc21	0.7	6.4	21.6	34.0	0.8	-3.1
N#Cc1cccc(Cn2nnc(-c3ccccc3)n2)c1	0.3	7.0	36.6	69.4*	0.6	-1.2
O=C1C2C3C=CC(C2C(=O)N1CCCO)C1C2C(=O)N(CCCO)C(=O)C2C31 (stereo unspecified)	1.1	-3.0	-5.6	-12.1	1.1	-10.2
COc1ccccc1N1CCN(C(=O)c2ccc(Br)s2)CC1	0	20.6	88.6*	99.0*	0.1	12.3
COc1cc(C(=O)ON=C2C(C)=CC(=O)C=C2C)cc(OC)c1OC	1.1	9.7	-0.7	-5.1	1	-6.3
Fc1cccc(Cl)c1Cn1nnc(-c2ccc3c(c2)OCO3)n1	0.5	9.5	31.5	46.8	0.7	-1.2
COCCCN(Cc1ccccn1)S(=O)(=O)Cc1ccccc1	·	13.0	·	·	·	0.5
O=C(Nc1ccccc1-c1nc2ccccc2s1)c1ccco1	0.9	13.0	37.8	13.9	0.6	10.1
CCc1ccc(C2CC(c3cccc(OC)c3)n3nc(N)nc3N2)cc1 (stereo unspecified)	0.9	·	4.7	12.0	1	·
COCCNC(=O)C(c1ccco1)N(Cc1ccc(OC)cc1)C(=O)Cn1nnc2ccccc21 (stereo unspecified)	1	9.0	-6.0	-4.1	1.1	1.1
CN(C)C(=O)c1cn(N(C)c2ncc(C(F)(F)F)cc2Cl)c(=O)c2ccccc12	0.5	-0.4	79.9*	52.9*	0.2	1.9
CC1(C)CC(=O)C=C(NCCc2ccc(S(N)(=O)=O)cc2)C1	1	12.7	-9.1	0.9	1.1	5.8
O=S(=O)(Nc1ccc2oc(-c3ccccc3)nc2c1)c1ccccc1	0.1	32.7*	93.5*	92.6*	0.1	-0.1
Cc1cccc(NS(=O)(=O)c2ccc(C)c(C(=O)OCC(=O)Nc3cc(C)on3)c2)c1	0.1	2.6	94.0*	89.4*	0.1	-2.2
SMILES	CYP2C19 act	PostGolgi ctrl	CYP2C9 inh	CYP2C19 inh	CYP2C9 act	PostGolgi yeast
O=C(c1ccc(=O)oc1)N1CCN(c2ccc(F)cc2)CC1	0.9	13.7	26.7	8.8	0.7	0.8
CC(=O)NC(CC(=O)Nc1ccc(S(=O)(=O)N2CCCCC2)cc1)c1ccccc1 (stereo unspecified)	0.3	0.6	74.0*	68.7*	0.3	15.8
N#Cc1nc(-c2ccc(F)cc2)oc1NCc1ccccc1	0.8	11.4	40.5	18.2	0.6	6.6
CC(C)(C)C1CCC(OCC(O)CN2CCN(c3ccccc3)CC2)CC1 (stereo unspecified)	0.8	96.2*	11.6	16.5	0.9	104.3*
Cn1c(=O)n(C)c2cc([N+](=O)[O-])c(N3CCN(S(=O)(=O)c4ccc5ccccc5c4)CC3)cc21	0.3	15.3	39.6	73.4*	0.6	-4.3
CC(C)(C)c1ccc(S(=O)(=O)NCC(=O)Nc2sc3c(c2C(N)=O)CCCC3)cc1	0.9	7.6	55.0*	6.3	0.4	23.6
O=C(Cn1cc2c(n1)CCCC2)Nc1ccccc1Cl	0.9	6.1	18.8	11.5	0.8	12.9
CCc1cccc(C)c1NC(=O)CSc1ncn[nH]1	0.8	23.5	13.3	16.8	0.9	3.0
COc1ccc(S(=O)(=O)N(C)CC(=O)NCc2cccnc2)cc1	0.6	-2.6	27.6	39.3	0.7	6.2
Cc1cccc(N(C(=O)Cn2nnc3ccccc32)C(C(=O)NCc2ccco2)c2ccncc2)c1 (stereo unspecified)	0.8	1.2	23.1	20.5	0.8	1.1
Cc1nn(Cc2cccc(F)c2)c(C)c1NC(=O)c1ccc(COc2ccccc2Cl)cc1	0.5	24.5	65.1*	46.0	0.3	-15.9
CCOc1cc(C(=O)OCc2ccc(C(=O)OC)o2)cc(Br)c1OC	0.9	2.4	22.3	13.5	0.8	1.6
O=C(COC(=O)CCc1nc2ccccc2s1)Nc1cccc(S(=O)(=O)N2CCOCC2)c1	0.8	-1.7	-111.3	16.0	2.1*	-2.9
CCCc1cc(C(=O)NCc2ccco2)no1	0.7	7.4	5.7	28.2	0.9	-11.3
Cc1ccc(S(=O)(=O)NC(C)(C)CSc2nnc(N)s2)cc1	0	11.8	79.9*	99.4*	0.2	-5.0
COc1ccc2[nH]c(C)c(C(=O)CN3CCc4cc(OC)c(OC)cc4C3)c2c1	0.9	9.5	41.9	5.5	0.6	4.9
COc1ccccc1OCCCn1cc(C#N)c2ccccc21	0	23.9	95.3*	99.8*	0	-5.0
S=C(NCc1ccco1)Nc1cccc(Cl)c1	0.7	-3.0	-15.8	34.1	1.2	-0.3
Cc1ccc(C(C)NC(=O)/C(C#N)=C\c2c(C)[nH]c3ccccc23)cc1 (stereo unspecified)	0.6	58.9*	-108.2	45.0	2.1*	-1.5
Cc1nn(C)c(C(=O)NNC(=S)Nc2ccc(F)cc2)c1[N+](=O)[O-]	0.9	-10.3	51.5*	8.5	0.5	1.9
CC(=O)c1ccc(NC(=O)C2CCCN2S(=O)(=O)c2ccc(C)cc2)cc1 (stereo unspecified)	0.6	11.7	35.3	43.6	0.6	4.7
CCOC(=O)N1CCN(c2c(NCc3ccccn3)c(=O)c2=O)CC1	0.7	31.1*	-17.0	27.1	1.2	-2.5
CC(=O)C(N=Nc1ccccc1)(Sc1nnc(-c2ccccc2)n1-c1ccccc1)C(C)=O	·	46.6*	·	·	·	-7.5
O=C(NCc1ccco1)c1ccc(Cl)c(S(=O)(=O)N2CCOCC2)c1	0.7	-1.4	30.5	32.3	0.7	6.8
O=C(/C=C/Nc1cccc(C(F)(F)F)c1)C(F)(F)F	1.1	-4.6	-11.3	-14.3	1.1	-3.2
